About 3,700 (7%) of roughly 53,000 sequences were called active. Many of the other results were omitted from the sample, so actives are more common in it than they were. Unmarked numbers belong to inactive results.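 Rule for the calls: active = gene knockdowns whose robust z-score for IL-1 alpha signal is at least 2 or at most -2, so actives lie on both sides; inactive = the rest.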

A short description of this test: Components of the Cytosolic LPS Sensing Pathway: Gene Identification via Genome-wide siRNA Screen.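 Note: robust z of the log signal after scaling to non-targeting control siRNA wells of the plate.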 The note with it: RAW264.7 macrophages, IL-1a HTRF, actives lie on both sides, screened at 100 nM (by protocol), cells primed 5 h with Pam3CSK4 first. The method in brief: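 Three distinct siRNAs per gene were tested singly at 100 nM in RAW264.7 macrophages. Following Pam3CSK4 priming and 24 hour LipidA transfection, IL-1a secretion was read by HTRF.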
GGACGGUGACCUGUAUGAUTT against Cpxm1: the z-score was -2.4 (active).

Take GGGCAAAAAAGGUCUAUUCTT against Rfpl4: the z-score was 0.44.

With GCAAUUCCUCUUUUAGUCCTT against Spag6l, the z-score was -1.38.

In the case of GGAUUAAAGGCCAUAAGGATT against Zfp747, the z-score is -0.813.

As for GGGCAAAAGCUGUUACAAGTT against Ahrr, the z-score was -0.0958.

Take GGUGGACUUCGAGAACAUATT against Cyp2d26: the z-score is 0.75.

With CCCAUGUCGUGACAUCACATT against Slc26a7, the z-score was -2.93 (active).

With UGCUCUUGGGUUCUUAAAUTT against Olfr1466, the z-score was -0.559.

Consider CCAUCCGUAACAUCGACUGTT against Mboat7, for which the z-score is -0.293.

For GCUCGUUUGUGUAUAAGGATT against 4930503L19Rik, the z-score was 0.276.

As for GGUUCCUUAAUCACUUUGCTT against Ndufa9, the z-score is -0.139.

As for GGAACAGGCAACAUGAUUGTT against Nlgn3, the z-score was 0.376.

In the case of GGACUUAAAAGAGGAGAUCTT against 4933434E20Rik, the z-score was 3.73 (active).

As for CCAUUCAGUCGAUUACAUUTT against Chd9, the z-score was 0.204.

In the case of GGUUACGAAAAGCUGCCUUTT against Ints14, the z-score is -0.125.

In the case of GCACAGUGUAACUUAGGGCTT against Cenpb, the z-score was -0.525.

For the sequence CGCCAUGUUUAACAAAUUGTT against Limk2, the z-score was -2.22 (active).

Take GGUGUGCCUAUGUUAUAGUTT against Slc13a5: the z-score was -0.982.

Turning to GCAGAUCAAAUUUAGCUGATT against Wwc2, the z-score is 0.266.

For GGCAUCAAAGACAAUACAATT against Vmn1r15, the z-score is 3.19 (active).

Turning to GGCAACUGCCUUUACCAUATT against Tceanc2, the z-score was 1.67.

Turning to GGAAUGAGUUAGAAUAGCGTT against BC004004, the z-score is -0.923.

As for GGUACUCUGUGGAUAUCCCTT against Rpl27, the z-score was -0.224.

For GGCACAAGAUUAUUUAAGUTT against Tmem68, the z-score is 0.362.

In the case of CCCUGCUUCGUGUGCUAUUTT against C130074G19Rik, the z-score is 0.499.

For the sequence GCACUGUGAGUGGAUACUUTT against Slc5a3, the z-score is 0.13.

Consider GGAAACUUCCCUUCCUAACTT against Snrpc, for which the z-score was -0.397.

GCAAGCUACAUGCAUACAUTT against Zfp945: the z-score was 3.59 (active).

For CGACAACCACUUCAACUAUTT against Chn2, the z-score was 1.34.

For the sequence GGACACUUAAAGAUCCUGCTT against Armc7, the z-score is -0.545.

For “GGAAAAGUUAGCGUGUAAUTT against Prkcz”, the z-score was -1.66.

Consider GGAUGUAUGCCAAAGAAUUTT against Fmo5, for which the z-score was -0.0456.

Consider GGGUUUUGAAACAUGCAGGTT against Cd44, for which the z-score is -1.54.

GGAAUGAUUUUUGUUUGCUTT against Sf3b3: the z-score was -1.6.

For the sequence GGACAAGACCAGCAAAUACTT against Six6, the z-score was -1.58.

Regarding GGGAAUGACUCCACAUUGCTT against Limd1, the z-score is 2.01 (active).

In the case of GGAUAUUCAUGUUUCAUUGTT against Vipr2, the z-score was 0.836.

In the case of CGACAUUGAUAUCGUGCGCTT against Gadd45g, the z-score was -0.827.

Consider GCUCUCAUACACGGUGGAATT against Ros1, for which the z-score was -0.272.

For the sequence CCUCUGUUUGUGCGCCAUATT against Uqcrfs1, the z-score was 0.402.

Take CCCAAUGUUUCUAAUCAUGTT against Arhgap12: the z-score was 0.306.

With GGGCUAUGCCUACUACACUTT against Fn3k, the z-score is 0.976.

Take CGAGAAAGUAUUGACCGAGTT against Anxa5: the z-score was -0.524.

For GGAAAACAUUAAGAAGGGCTT against Ccn2, the z-score was 3.41 (active).

For GGAGCUCUGGCACUUUGUCTT against Gramd1b, the z-score was 0.37.

Regarding GGCAUCAACAGAAUAACCATT against Tomm34, the z-score is -1.31.

As for GGAGGAACACAAGAUUUUCTT against Ppp2r5c, the z-score was -0.322.

For GGAUGGAGACCUCUCCUUUTT against Guca2a, the z-score is 1.36.

As to CGUGACCAUCAGGCUAAAGTT against Ecrg4, the z-score was 3.42 (active).

Consider GCUCCUAGGAACUUGGUUATT against Pacsin2, for which the z-score was 0.687.

For the sequence GGCUAAUAGACUUAUUAGGTT against Cdip1, the z-score was 0.45.

Consider GGCUAACCAGAGGAAAAACTT against Rph3a, for which the z-score was -2.19 (active).

GGUUUUAUCCCUGUUUCCUTT against Naaa: the z-score was -0.115.

Regarding GGCUCUUAGAAAAAUGUUATT against Olfr1156, the z-score is -0.816.

In the case of GGUGUCAACUUUAUUCUUUTT against Rab1a, the z-score was 0.813.

As to GCAGAGCUAGCUGAAUUGCTT against Urb2, the z-score was -0.156.

As for GGCCUACCUAUAGAAAUGATT against Pgap1, the z-score was 0.208.

GGAUUCUCCUUUACCUUUGTT against B930095G15Rik: the z-score is 0.0151.

As for GGGAGAAACGCAUCUUAUCTT against Ngly1, the z-score was 2.38 (active).

GGGAGGGAAUAGUCAAAAATT against Timm17b: the z-score was 0.909.

With GCUAGAGGAUGGCUGAGCUTT against Poll, the z-score is -0.581.

Turning to CCUUGUUGCUCUGUCGAUCTT against Grina, the z-score was 0.0669.

Consider GGGUUUUUUCCAGUCAUCUTT against Nfx1, for which the z-score is -2.02 (active).

With CCAAAGUUUUAUCAGUUUGTT against Gpr87, the z-score is 0.653.

As for GGAGUCAACACACAUCAAGTT against Zfp13, the z-score is 1.

With GGAGCUUGACAUUCUGGAATT against Tmco4, the z-score was 0.766.

For GCCUUCAGGACGAUUUAUUTT against Pla2g7, the z-score was 1.19.

Turning to GGCCAUGAUUUACGACGACTT against C1qtnf4, the z-score was -1.22.

Regarding GGCAAUCCAGGCAAUAUCATT against C1qa, the z-score is -0.808.

On to CCAUGGGAUAUGAUUUACATT against Phf11a, for which the z-score is 3.49 (active).

As for CCUGUACCUGCGUAUUCAATT against Grap, the z-score is -1.63.

Regarding GGAGGUCUACAUUUAUUAATT against Dera, the z-score is 1.31.

As for CGGGCUCUUGUAGAUUUCATT against Ccdc86, the z-score is 3.22 (active).

Consider GCUAGUGUGAUACCAUUUATT against Nab1, for which the z-score was 1.63.

On to CCGGACCUCUGCGCAAUUUTT against Npb, for which the z-score was 0.289.

Consider GGCUGUGUGAGUCUGCUCATT against Ankrd55, for which the z-score is -0.0408.

For the sequence GCAGUUUCUAAUGAAGGUUTT against Ppp2r5a, the z-score was 0.416.

Turning to GGGCGAAGAUACAAGUGACTT against Tnp2, the z-score was -1.76.

In the case of GCUAAUGGUCCAUUGAUAUTT against Btn2a2, the z-score was 0.229.

As for GCACGUUCAGUGCACACCUTT against Nubp1, the z-score is 2.59 (active).

As for CCGAUUAGAAAAGACCAAATT against Ccdc25, the z-score is 0.727.

Take GGGAUUUGUUGUCUAAGAUTT against Mapk10: the z-score was -0.54.

Consider GGAGGUUGAGGCUUCUAAGTT against Pacsin3, for which the z-score was 1.2.

As for GGAUGAUUUAUGGUUACUGTT against Vmn1r80, the z-score was 2.01 (active).

For GGAGUUAGAAUUGAACCUUTT against Mr1, the z-score was -1.49.

Take CCAGGAAUCUAGAUAAUAGTT against BC031181: the z-score is -1.05.

As to GGACAAAUGGGUAUUAUCUTT against Phxr4, the z-score is -1.01.

GGAAGCUGUCCAAAAUGAGTT against Hnf4a: the z-score is 2.55 (active).

GGACAUUAACGAGCUGAACTT against Ube2m: the z-score is 0.67.

In the case of GGAAAUGCUACUGCUUGGATT against 1700030K09Rik, the z-score is 1.2.

As to GGACAUUCCUGAACAUAAUTT against Pcdha3, the z-score is -1.17.

GCUAUAAUGCUGGAGUCAATT against P3h2: the z-score was 0.27.

With CCGGUUGUUUUGAGUGUUGTT against Rad9b, the z-score is 1.09.

Regarding “GCGAAUUGGAACAGCUGACTT against Sh3glb1”, the z-score is -0.982.

For the sequence GGUGACAUGGAUGUAGCAATT against Fcsk, the z-score was 1.18.

With CGUGGCUAGGUUAUUUAAATT against Htr1d, the z-score was 1.01.

CCAUCACGAGUGAAUUCGATT against Olfr945: the z-score is -2.13 (active).

GCGUCAAAAUUAUCCGAAATT against Trnau1ap: the z-score was 0.124.

For GGAACUGUUUGACAGUGAGTT against Pex19, the z-score was -0.811.

As for GGACGUGUAGCUUGGAAUATT against Rnf26, the z-score is 5.33 (active).

Consider GCCCUUAGAGAGAAUUUAUTT against Lmo2, for which the z-score is 0.63.

Turning to GGCCUUCUCUGACUUUCUGTT against Zfp324, the z-score is -0.633.

Regarding GGACCAGGUUUGUUUUUUATT against Stom, the z-score is 1.03.

For the sequence GGCAACAUCACUGAGUAUCTT against Glg1, the z-score is 0.57.

GGUGUUCAACUCCACUAUGTT against Nhlrc1: the z-score is 0.511.

For GGGCCAUGGAUAAGAAAAATT against Psmc5, the z-score was -2.61 (active).

Turning to GGAGGGUGAUCUCAUUGAATT against Prkd1, the z-score is 0.479.

Turning to GCCUGCAUUGCAAAUGAAATT against Krtap13-1, the z-score was -0.257.

The values above are taken from PubChem BioAssay AID1508600 (Functional Genomics Laboratory (NCATS/FGL), 2020).
